This is part of a sample that, as a whole, favours compounds with a hit. Of some 83,000 tested, about 20% had one in any assay.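 Values shown are percent growth following 48 h exposure of cells in 96-well plates to a single concentration of compound; below 10 was considered active.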 Activity calls are given as the source filed them.
System: HL-60(TB) leukemia
Assay: NCI-60 one-dose screen, 48 h (100 = growth as untreated, 0 = no growth, -100 = all killed)
Conditions: 10 µM unless noted

| Structure (SMILES) | growth |
| --- | --- |
| O=c1[nH]nc(-c2ccc(Cl)cc2)cc1Cc1cccc([N+](=O)[O-])c1 | 109% (inactive) |
| COc1cc(C2NC(c3cc(OC)c(OC)c(OC)c3)C(C#N)(C#N)C2(C#N)C#N)cc(OC)c1OC (stereo not given) | 89.3% (inactive) |
| COc1ccc(-c2cc(-c3nnc(SCC(=O)Nc4ccc(C(C)=O)cc4)n3-c3ccccc3)c3ccccc3n2)cc1OC | 100% (inactive) |
| COc1cccc(-c2nc3sccn3c2-c2ccnc(NCCNC(=O)c3ccccc3)n2)c1 | 94.2% (inactive) |
| NCCCNc1nc2ccccc2c2c(=O)c3cc(OC(F)(F)F)ccc3sc12 | -41.5% (active) |
| COc1cc(-c2c3c(cn2S(=O)(=O)c2ccccc2)-c2nc(N)sc2CC3)cc(OC)c1OC | 13.2% (inactive) |
| COc1ccc(/C=C2\CN(C(=O)C(Cl)Cl)C/C(=C\c3ccc(OC)cc3)C2=O)cc1 | -11.9% (active) |
| COc1cc(-c2nc(SC(C)C)nc(Nc3ccccc3C)c2C#N)cc(OC)c1OC | 103% (inactive) |
| CC(C)(C)N1CCC1C(N)=O (stereo not given) | 92.4% (inactive) |
| Cc1nc2cc(-n3c(-c4ccc(F)cc4)nc4ccccc4c3=O)ccc2n1Cc1ccccc1 | 57.7% (inactive) |
| Nc1cc2c(cc1N)-c1cc(N)c(N)cc1C2 | 103% (inactive) |
| CC(C)C1CCCCC1O (stereo not given) | 193% (inactive) |
| NC(C(=O)O)C(O)c1ccc(OCc2ccccc2)c(OCc2ccccc2)c1 (stereo not given) | 105% (inactive) |
| Cc1cc(=O)oc2cc(Oc3nc(-c4cccs4)cn4c(-c5cccs5)cnc34)ccc12 | 77.6% (inactive) |
| CCCCCCCCCCCCCCCCCCOc1ccccc1CC(=O)NCC[N+]1(C)CCCCC1 | 41.8% (inactive) |
| COC(=O)C1=C(C(=O)Nc2cccnc2)C2OC1(C(Cc1ccccc1)Oc1ccccc1)C1OC21 (stereo not given) | -56.2% (active) |
| CCCCCN1C=C/C(=C\C(=O)n2ccc3ccccc32)c2ccccc21 | 103% (inactive) |
| O=C(NC(=S)N1CC=CCC1)c1ccccc1 | 125% (inactive) |
| COC(=O)CC[C@@H]1O[C@@H](c2ccc(F)cc2)[C@@H](O)[C@H]1O | 113% (inactive) |
| COC(=O)C(Cc1ccccc1)n1cc(COc2nc(Cl)nc(Nc3ccc(Cl)cc3)n2)nn1 (stereo not given) | 72.2% (inactive) |

| Structure (SMILES) | growth |
| --- | --- |
| C=Cc1nn2c(CCC(=O)c3nc4ccccc4[nH]3)nnc2s1 | 104% (inactive) |
| Nc1c2ccccc2nc2ccccc12 (tested in a mixture with another compound) | 26.8% (inactive) |
| CCOC(=O)CSc1nc2sc3c(c2c(=O)n1-c1ccccc1)CCCCC3 | 109% (inactive) |
| CC(C)CCN(CCCNc1c2c(nc3cc(Cl)ccc13)CCCC2)CCC(C)C | 70.4% (inactive) |
| NC(=O)CN1CCN(c2ccccc2Cl)CC1 | 92.4% (inactive) |
| Cc1c(Cl)c(C)c(Cc2c(C)c(Cl)c(C)c(Cl)c2O)c(O)c1Cl | 10.3% (inactive) |
| O=C(NC1CCCCC1)c1ccc(Cl)cc1 | 92.8% (inactive) |
| COc1ccc(-c2cc(-c3nnc(SCC(=O)Nc4ccc(C(C)=O)cc4)o3)c3ccccc3n2)cc1 | 69% (inactive) |
| O=[N+]([O-])c1cc[n+]([O-])cc1 | 36.1% (inactive) |
| O=c1oc2ccccc2cc1-c1csc(N=Nc2c(O)[nH]c3ccc(Cl)cc23)n1 | 105% (inactive) |
| CCCCC(C#N)C(N)=O (stereo not given) | 93.8% (inactive) |
| COc1cc(/C=C/C(=O)c2cccc(-n3cc(-c4ccccc4)[nH]c3=O)c2)ccc1O | 3.49% (active) |
| C[C@H](C(=O)Nc1ccc(S(N)(=O)=O)cc1)S(=O)(=O)c1ccccc1 | 101% (inactive) |
| CCCCc1ccc(N=Nc2ccc(OCC[N+](C)(C)C)cc2)cc1 | 25.2% (inactive) |
| O=C1/C(=C/c2ccc([N+](=O)[O-])o2)Oc2ccc(Br)cc21 | 43.2% (inactive) |
| Cc1cc(N2CCN(CCNc3ccnc4cc(Cl)ccc34)CC2)nc(N2CCOCC2)n1 | 44.8% (inactive) |
| COc1ccc(/C=N/NC(=O)c2cccc3cc[nH]c23)cc1O | 10.1% (inactive) |
| N#C/C(=C\c1ccc2c(c1)OCO2)n1nnc2ccccc21 | -10.9% (active) |
| O=C(O)/C(Br)=C/c1c[nH]c2ccc(Br)cc12 | 96.9% (inactive) |
| C/C(=N\O)c1ccc(NC(=O)CSc2nnc(-c3cc(-c4ccc(S(C)(=O)=O)cc4)nc4ccccc34)n2-c2ccccc2)cc1 | 84% (inactive) |

From PubChem BioAssay (NCI)
